One may read the inhibition as the change of the read-out against control, counted positive when it falls.

Several values for one entry are separate records, joined by “and”; a condition that tells them apart may be missing. Equal entries are not always repeated. Out of some 360,000 compounds screened, about 1,400 (0.39%) were called active. The sample as a whole holds a higher share of actives than the screen did. A number with no mark means an inactive call. Cut-off read from the data, not from the text of the source: active = inhibition above about 21%; inactive = the rest.

For this assay, the target named is Receptor-interacting serine/threonine-protein kinase 2 (Homo sapiens) (UniProt O43353). In words: NOD2-RIPK2 binding disruptors in cells, primary screen, fluorescence, CHO cells, BLA complementation (AID 624267).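 Note: 0% = vehicle only and 100% = reference blocker.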 Conditions: CHO BLA complementation NOD2-RIPK2, CCF4 ratio; at 4.98 µM; hits give high values.
Receptor-interacting serine/threonine-protein kinase 2 (Homo sapiens), sequence (O43353 whole entry, looked up): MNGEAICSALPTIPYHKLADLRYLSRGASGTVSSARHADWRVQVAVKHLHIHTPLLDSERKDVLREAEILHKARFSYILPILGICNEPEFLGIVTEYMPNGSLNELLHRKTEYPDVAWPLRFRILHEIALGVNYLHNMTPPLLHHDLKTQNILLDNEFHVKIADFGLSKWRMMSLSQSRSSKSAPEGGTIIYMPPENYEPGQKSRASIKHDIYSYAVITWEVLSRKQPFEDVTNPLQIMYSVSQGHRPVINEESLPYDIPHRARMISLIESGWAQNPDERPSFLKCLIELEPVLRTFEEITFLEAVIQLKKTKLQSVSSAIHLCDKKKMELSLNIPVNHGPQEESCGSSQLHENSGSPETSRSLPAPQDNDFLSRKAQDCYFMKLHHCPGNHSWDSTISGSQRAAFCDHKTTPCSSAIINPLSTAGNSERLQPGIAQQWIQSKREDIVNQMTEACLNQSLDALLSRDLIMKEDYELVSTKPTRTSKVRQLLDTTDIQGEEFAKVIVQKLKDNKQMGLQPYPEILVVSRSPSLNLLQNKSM
With `CC1(C)NC(=O)N(CC(=O)Nc2ccc(-c3ccccc3)cc2)C1=O`, the inhibition was 4.81%.

For `COc1ccccc1C(=O)NC(CCSC)C(=O)N1CCN(C/C=C/c2ccccc2)CC1` (configuration not stated), the inhibition was 0.75%.

For the compound `CCOc1ccc(S(=O)(=O)N2CCN(C(=O)c3oc4ccccc4c3C)CC2)cc1`, the inhibition was -8.52%.

Consider `CCC1Sc2ccc(S(=O)(=O)CCC(=O)NCc3cccs3)cc2NC1=O` (configuration not stated), for which the inhibition was -15.1%.

For `O=C(CCC(=O)N1CCCC1)Nc1ccc([N+](=O)[O-])cc1`, the inhibition is -7.75%.

In the case of `O=C(CNC(=O)c1ccccc1)NCC(=O)OCc1ccc(Cl)cc1`, the inhibition was 1.19%.

For `COc1ccccc1C(=O)NCCC(=O)NC1=NCCS1`, the inhibition is -0.45%.

As for `CCOC(=O)C1=C(C)Nc2sc(C(=O)c3ccc(Br)cc3)c(N)c2C1c1ccc(C(=O)OC)cc1` (configuration not stated), the inhibition is 27% (active).

Consider `O=C(CNS(=O)(=O)c1ccc2ccccc2c1)Nc1ccc(F)c(F)c1F`, for which the inhibition is -7.54%.

For the compound `CCSc1ccccc1C(=O)Nc1ccc2c(c1)OCO2`, the inhibition was 1.86%.

Turning to `CC(=O)N1CCN(S(=O)(=O)c2cccc(C(=O)NC3CCC(C)CC3)c2)CC1` (configuration not stated), the inhibition was -9.28%.

As to `CCOc1ccc(C2=CC(c3ccccc3)n3ncnc3N2)cc1` (configuration not stated), the inhibition is 42.2% (active).

As for `COc1ccc(-c2nc3cc(C)ccn3c2NC2CCCCC2)cc1SC1CCCCC1`, the inhibition is -6.71% and 17.4%.

In the case of `CCOc1ccccc1NC(=O)CCS(=O)(=O)c1cccc2nsnc12`, the inhibition is 5.35%.

For the compound `O=C1/C(=C\c2ccc([N+](=O)[O-])cc2)CS(=O)(=O)C/C1=C/c1ccc([N+](=O)[O-])cc1`, the inhibition is 44.6% (active).

`Cc1cc2oc3ccc(NCCC4CCCN4C)cc3c(=O)c2cc1C` (configuration not stated): the inhibition was 41.2% (active).

With `N#Cc1cc([N+](=O)[O-])ccc1NCC1CCCO1` (configuration not stated), the inhibition is -32.9%.

On to `O=C(CSc1ncn[nH]1)Nc1nc2c(F)c(F)c(F)cc2s1`, for which the inhibition was 2.77%.

In the case of `O=C(NCCC1=CCCCC1)c1ccc(Cl)c([N+](=O)[O-])c1`, the inhibition is -8.9%.

Turning to `O=S(=O)(Nc1ccccn1)c1cccc(S(=O)(=O)c2ccc(Cl)cc2)c1`, the inhibition was -8.24%.

Regarding `Cc1ccccc1C(=O)NCC(c1ccco1)N1CCc2ccccc21` (configuration not stated), the inhibition is 7.15%.

As to `CCO[C@@H]1OC(C(N)=O)=C[C@H](c2ccc(Br)cc2)[C@H]1CCCO`, the inhibition is -17.7%.

Take `CC(C)c1cc(C(=O)N/N=C/c2ccoc2)c(O)c(C(C)C)c1`: the inhibition is -15.4%.

In the case of `COc1cccc(C(=O)OCc2cc(=O)oc3c(C)c(C)ccc23)c1OC`, the inhibition was -0.79%.

Consider `Cc1ccc(C(=O)N/N=C/c2sc(=O)n(Cc3cccc(C(=O)O)c3)c2Cl)cc1`, for which the inhibition was -4.49%.

For `O=[N+]([O-])c1ccc(CN2CC(N3CC=CC3)CS2(=O)=O)cc1` (configuration not stated), the inhibition was -11%.

With `Cc1ccc(C(=O)CN2C(=O)NC3(CCOc4ccccc43)C2=O)s1` (configuration not stated), the inhibition is -4.27%.

Take `COc1cccc(CC(=O)OCC(=O)NCc2ccc3c(c2)OCO3)c1`: the inhibition was 9.81%.

As for `O=C(Cc1csc(Nc2nc(=S)[nH]c3ccccc23)n1)NCCCN1CCN(c2cccc(Cl)c2)CC1`, the inhibition was 38.1% (active).

Turning to `O=C(/C=C/Sc1ncn[nH]1)c1ccc(Cl)cc1`, the inhibition was 21.3% (active).

As for `Cc1cc(C)c(C)c(S(=O)(=O)Nc2ccc(O)cc2)c1C`, the inhibition is -7.06%.

Take `COc1ccc(C2CC(c3cccs3)Nc3nnnn32)cc1` (configuration not stated): the inhibition is -2.81%.

With `Cc1cc(C)n(CC(O)COc2ccc(C(C)(C)C)cc2)n1` (configuration not stated), the inhibition is -8.7%.

`Nc1ncnc2c1ncn2[C@@H]1O[C@H](C(=O)NS(=O)(=O)c2c(Cl)nc3sccn23)[C@@H](O)[C@H]1O`: the inhibition was -5.91%.

For the compound `Cc1nn(C)cc1N1C(=O)c2cccc3c(N)ccc(c23)C1=O`, the inhibition is 24.3% (active).

Turning to `Cc1cccc(N2O[C@H]3C=CC2CCCC3)n1`, the inhibition is 9.84%.

With `CCOc1ccc(CN2CCC(n3nccc3NC(=O)C3CC3)CC2)cc1CO`, the inhibition was -4.91%.

`O=C1CC(C(F)(F)C(F)(F)C(F)(F)C(F)(F)F)=Nc2ccccc2N1`: the inhibition was 24.9% (active).

In the case of `O=C(OCc1nnc(-c2ccccc2)o1)c1ccc2c(c1)C(=O)N(CCc1ccccc1)C2=O`, the inhibition is 9.8%.

Regarding `O=C1C(Cl)=C(Oc2ccccc2)C(=O)c2ccccc21`, the inhibition was 71.7% (active).

As for `COc1ccc(NC(C)=O)cc1NC(=O)CN1CCN(C2c3ccccc3-c3ccccc32)CC1`, the inhibition is -1.12%.

With `CC(C)CNC(=S)NNC(=O)c1nn(C)cc1Cl`, the inhibition is -4.5%.

As for `COC(=O)C1=C(C(=O)c2ccc(C)cc2)C(c2ccccc2)n2nnnc2N1` (configuration not stated), the inhibition is 2.81%.

For `CCOc1ccc2c(=O)c(-c3ccc4c(c3)OCCCO4)c(C)oc2c1`, the inhibition was -5.36%.

As to `O=C(Nc1ccccc1Cl)/C(Cl)=C(\Cl)S(=O)c1ccccc1` (configuration not stated), the inhibition is 70.5% (active).

Consider `O=C(CN1CCN(S(=O)(=O)c2ccc(F)cc2)CC1)NC1CC1`, for which the inhibition is 0.22%.

Take `CN1CCN(CCCNC(=O)c2ccc(/C=C3\Oc4ccccc4N(Cc4ccc(Cl)cc4)C3=O)cc2)CC1`: the inhibition is 33.1% (active).

For `Cc1ccc(C(=O)Nc2c(-c3ccccc3)[nH][nH]c2=O)cc1`, the inhibition is -2.83%.

Turning to `Nc1c(C(=O)c2cccs2)sc2nsc(SCCN3CCCCC3)c12`, the inhibition was 37.8% (active).

With `NC(CSC12CC3CC(CC(C3)C1)C2)C(=O)O` (configuration not stated), the inhibition was 2.91%.

For `COc1ccc(-c2nc3cnccn3c2NC2CCCCC2)cc1-c1cccc(Cl)c1`, the inhibition was 27.1% (active) and 52.4% (active).

For `C[C@H]1CN([C@@H](C)CO)C(=O)Cc2cc(NC(=O)Cc3ccccc3)ccc2O[C@H]1CN(C)S(=O)(=O)c1cccs1`, the inhibition is -4.34%.

With `CCOC(=O)Cc1c(C)nc2c(C#N)c(C)nn2c1C`, the inhibition was 1.59%.

With `Cc1ccc(C(=O)N2CCC(n3nccc3NC(=O)Nc3cccc(F)c3)CC2)cn1`, the inhibition is -2.88%.

Turning to `CCN(CC)CCCC(C)n1c2nc(=O)[nH]c(=O)c-2nc2cc(Cl)ccc21` (configuration not stated), the inhibition is 31.2% (active).

Take `C[C@H]1CN([C@@H](C)CO)C(=O)c2cc(Br)cnc2O[C@H]1CN(C)S(=O)(=O)c1cccs1`: the inhibition was -2.32%.

For the compound `O[C@@H]1C[C@H](c2ccccc2)N(Cc2cccs2)C[C@H]1n1cc(C2CC2)nn1`, the inhibition is -9.47%.

Turning to `COC(=O)c1ccccc1N=NNc1ccc([N+](=O)[O-])cc1`, the inhibition is 2.92%.

For the compound `O=C(CCc1ccccc1)NCCc1cccs1`, the inhibition is -5.14%.

On to `Cc1ncoc1C(=O)N1CCCC(C(=O)c2ccc3c4c(cccc24)CC3)C1` (configuration not stated), for which the inhibition is 1.4%.

For `C=CC(COCc1ccccc1)N(Cc1ccccc1)S(=O)(=O)c1ccccc1Br` (configuration not stated), the inhibition was 0.84%.

Turning to `O=[N+]([O-])c1cc(S(=O)(=O)NCCc2ccccn2)ccc1Cl`, the inhibition is 5.34%.

The record behind these values is PubChem BioAssay AID624267 (The Scripps Research Institute Molecular Screening Center, 2012).
